The values that follow come from the supplement of paper PMC6555819.

For the test, the system named is VDR:RXRa (NR concentration 270 nM, RXRa partner concentration 90 nM). In words: PBM binding z-score (relative to random genomic background probes); higher = stronger binding; sequences stand for … in GC…GCGATTGACAGCGTAGAATGAAGG
Here is the method:
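Protein-binding microarray (Agilent 4x180K custom design, double-stranded 60-nt probes: 5' GC cap, 34-nt variable region, 24-nt constant primer region; full probe sequence given). Purified or IVT nuclear receptor:RXRα heterodimers (3:1 NR:RXRα, mostly 270:90 nM) or homodimers were incubated for 1 h in PBS with 2% milk and no ligand, then detected with Alexa488 antibodies. Fluorescence from o1-orientation probes (~5 replicates averaged) was converted to z-scores against 500 random hg19 background probes. Variable regions are seed direct-repeat (DR0–DR5) sites, all their single-nucleotide variants and half-site ablations.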
Sequence CCTGCTAGGTCATGGTCAGCAAATCTACAGTATG showed a PBM binding z-score of 1.48.

Regarding CAAACTAGGTCACCGGAAGGTCAAAATCCGCATG, the PBM binding z-score came to 5.69.

With CGAAGTAGGTCAGAACAGGACAGTGAAGGATGAT, the PBM binding z-score was 0.559.

As for ATCTCTAGGTACCCAAGTTCAGTGAATGCCGAAC, the PBM binding z-score is 2.1.

In the case of CTACCAAGGTGCACAAGGTCGTTGATTACTATTC, the PBM binding z-score stood at 3.17.

Regarding CAGCCTAGGTCAGGGCCAGTACAGGAGGAACGTT, the PBM binding z-score came to 0.635.

TCGAGTAGGTTAGGGGCATTAAGAATGGCGTCGA returned a PBM binding z-score of 0.706.

Consider TTCCCAAGGTGAAAGGTCGTTGATGCACGCCTTG, for which the PBM binding z-score was determined as 3.35.

The sequence CCGACTGGGGCAGAAAGGTTACCATGCCATCCGG came in with a PBM binding z-score of 0.756.

AGAATGAGGTAATTAAGATCAGGGAATTGCGGTC showed a PBM binding z-score of 0.215.

In turn, TTTGCTAGGTCAACGATGGTCAGCTAATCTGCTA showed a PBM binding z-score of 1.9.

As to TATACAGGGTCAAAGGCCACAGTACGAATGTCGA, the PBM binding z-score turned out to be 5.15.

For ATCTCTAGGCAACAAGTTCAGTGAAAGAGAGGAC, the PBM binding z-score worked out at 1.82.

As to TCATATAGGTAAGCAGGTGAAAGTCCGTAAGTTA, the PBM binding z-score was determined as 0.388.

Take CGAACTAGGTCGTTGACAGGACAGTGAATAGTAA: the PBM binding z-score was found to be 0.71.

Take CGTCCAAGGTCATAGGAGGTCCGTGAAGACAGAT: the PBM binding z-score stood at 4.88.

Regarding ATCTCTAGGTACAGATAGTTCAGTGAATGCAAAT, the PBM binding z-score was determined as 1.18.

CCTATAAGTTGACCATAAGGGCAACCGAAGCTCG displayed a PBM binding z-score of 1.06.

For the sequence CCTAGTTGGTCAGGAGGTCAAACACCGGATATGA, the PBM binding z-score is 4.09.

Sequence CCTAGCAGGCAAGGGTCACTCAAGCATTTCGCTT came in with a PBM binding z-score of 2.81.

For TAGCCTAGGTCATTCGGGGGCCAGTATAGAAAGC, the PBM binding z-score was 3.99.

For the sequence GCTGCTAGGTCAACTGATGGTCGGCTAAAGCTCG, the PBM binding z-score stood at 1.4.

CAAACTAAGTCACAGAGGTCAAAGTCCGTGCGTA displayed a PBM binding z-score of 6.65.

The sequence GCGACTGGGGCAAAGCAGGTTACCATGAGGTTGG displayed a PBM binding z-score of 0.114.

For the sequence CCATACGGGTCACTGACAGGTTATAGCATTTGGA, the PBM binding z-score is 3.74.

The sequence TCTCGGAGGACACGAAAGATCAGAGCTCGACATC had a PBM binding z-score of 0.0612.

Sequence ACTTTCGGGTCAACGAGGTTATAGCACGCGTATA had a PBM binding z-score of 7.85.

CAAACTAGGTCACGAAAGGTGAAAGTCGAATGAC displayed a PBM binding z-score of 4.19.

Sequence TCTAGTTGGTCACGGAGGTCACACAGGACGGGTA yielded a PBM binding z-score of 5.94.

With CGTCCAAGGTCAAAGGAGGTCAGTGAAGACAGAT, the PBM binding z-score was determined as 6.53.

The sequence TCATATAGATAAATGCTAGGTGAAAGTCCGATCT came in with a PBM binding z-score of 0.736.

AGAATGAGGTAACCAAAGATCAGGGAAACGCTTG returned a PBM binding z-score of -0.129.

For the sequence CAATCTAGGTCAAGGTCAAAGTCGGTTTGTGCCA, the PBM binding z-score amounted to 4.97.

CAGCCTACGTCAGGGCCAGTATAGGAGGAACGTT gave a PBM binding z-score of -0.587.

In turn, TCTGGTTGGTCAAAGGTCACACACTCGAAATGCG came in with a PBM binding z-score of 5.33.

CGTCCAAGGTCAGAGAGGGCAGTGAATGCCGAGT displayed a PBM binding z-score of 6.5.

AGTCAAAGTCCACTAGGTAACGTAAGATTCAGCT had a PBM binding z-score of -0.0687.

For the sequence TCTTGTAGATCAGCAGGTTAAAAAAGCTGGCCAA, the PBM binding z-score was determined as 0.495.

With ATACCAAGGTGATCGTGACGTCGTTGATACTAAC, the PBM binding z-score amounted to 0.156.

Sequence ATCTCTAGGTAACAGTTCAGTGAATCCCGAGGAT yielded a PBM binding z-score of 0.208.
